The campaign covered roughly 290,000 compounds. About 3,000 (1%) were called active. No stated cut-off is given here; in the data, active means inhibition mostly above about 36% (no sharp cut-off); inactive means mostly below about 34%. For the sample, actives were picked, then their nearest neighbours and some compounds at random.

This assay in a line: inhibition of NOD1-driven NF-kB reporter – cell-based, luminescence, uHTS, primary screen (AID 1578).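 Further: HEK-293T reporter cells stimulated with the NOD1 agonist gamma-tri-DAP.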 The settings on record: NOD1-driven NF-kB luciferase reporter cells, at 4 µM, hits give high values.
As to `CCN(CC)C(=O)Cn1cc(C(=O)C(=O)N2CCN(C)CC2)c2ccccc21`, the inhibition (usually the drop in the measured response relative to a control, in per cent) was -22.7% (inactive).
For `CC(C)(C)N=Cc1c(O)ccc2oc3c(c12)CCCC3` the value was -1.4% (inactive).
For `CCOC(=O)C1=C(CSc2nc3ccccc3s2)NC(=O)NC1c1cccc([N+](=O)[O-])c1` (stereo unspecified) the value was 32.6% (inactive); for `CC(C)c1cc(C(=O)N/N=C/c2c[nH]c3ccccc23)n[nH]1`, -15.2% (inactive); for `Cc1ccc(C)c(NC(=O)CCN2CC(C)OC(C)C2)c1` (stereo unspecified), -8.9% (inactive).
The same measure for `O=C(Nc1cccc(Cl)c1)Nc1nnc(-c2ccncc2)s1`: 95.7% (active); for `O=C(CSc1cccc2cccnc12)N/N=C/c1ccc(O)cc1`: -3.1% (inactive); for `NC(=O)c1nnn(-c2ccccc2)c1N`: -28.7% (inactive).
On to `O=C(CCl)Nc1ccc(N=Nc2ccccc2)cc1`, for which the inhibition is 107% (active).
For `CCc1ccccc1NC(=O)Nc1cccn(Cc2ccccc2F)c1=O` the value was -23.3% (inactive); for `CCOc1ccc(/C=N/N2C(=O)C(CC(=O)Nc3ccc(F)cc3F)SC2=NC)cc1OC` (stereo unspecified), -23% (inactive).
The same measure for `CSCCC(NC(=O)OCc1ccccc1)C(=O)NCc1cccnc1` (stereo unspecified): -10.2% (inactive); for `CC1CCC(C(C)C)C(OCC(O)CN2CCCC(C)C2)C1` (stereo unspecified): -44.4% (inactive).
For `Cc1c(N)cc[n+](CC(=O)c2ccccc2)c1C` the value was -3.9% (inactive); for `Fc1ccccc1/C=C1\CCCC2=C1Nc1ncnn1C2c1ccccc1F` (stereo unspecified), 91% (active).
As to `Cc1[nH]n(-c2ccccc2)c(=O)c1/C=N/N1CCOCC1`, the inhibition was 6.6% (inactive).
The same measure for `CCOc1ccc2c(c1)C(C)=CC(C)(C)N2S(=O)(=O)c1ccc(C)cc1`: -31.4% (inactive); for `O=C(Nc1ccc(Nc2ccccc2)cc1)C(Cl)Cl`: -5.4% (inactive).
For `C=CCn1cc(C(C)=O)c(=O)[nH]c1=O` the value was -20.3% (inactive).
The same measure for `COc1ccc(/C=C2\Sc3ccc(C(=O)NCc4cccnc4)cc3N(C)C2=O)cc1OC`: 42.3% (active).
For the compound `O=C(O)C1CC1(c1ccccc1)c1ccccc1` (stereo unspecified), the inhibition is -21.6% (inactive).
Take `CCOc1cc(N2CCOCC2)c(OCC)cc1NC(=O)c1nc2nccc(C)n2n1`: the inhibition is -8.4% (inactive).
With `COc1ccc(CN2CCN(Cc3c[nH]c4ccccc34)CC2CCO)cc1C` (stereo unspecified), the inhibition was -1.8% (inactive).
The same measure for `Cc1ccc(-c2noc(CCC(=O)NCc3ccco3)n2)cc1`: -0.8% (inactive).
For `COc1ccc2nc(NC(=O)C3CCCN(S(=O)(=O)c4cccc5nonc45)C3)sc2c1` (stereo unspecified) the value was -1.6% (inactive); for `COc1cccc(NC(=S)N2C3CCCC2CC(NC(=O)C2CC2)C3)c1` (stereo unspecified), -11.4% (inactive).

The values above are taken from PubChem BioAssay AID1578 (Sanford-Burnham Center for Chemical Genomics, 2009).
